Lamin A splicing: qHTS Assay for Modulators of Lamin A Splicing. Potency, µM (titrated, usually from 46.1 µM), actives largely listed as inhibitors. AID 1487, 2009. actives 0.01% (n = 200,000). HeLa LMNA splicing GFP/RFP minigene ratio, 48 h; active means well fitted inhibition curve with a large enough effect in the signal ratio, with a control signal flat, not every such curve was filed as active; inconclusive means small, poorly fitted or top-dose-only effect, or effect the other way, or a change in a side signal; the % refers to the signal ratio
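S3 HeLa cells stably expressing lamin A-EGFP splicing minigene plus DsRed2, 600 cells/well, 48 h compound exposure at 37C. Laser-scanning cytometry; analysed as GFP (500-530 nm)/RFP (575-640 nm) total intensity ratio; 0.5% DMSO vehicle.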
Menin MLL FP FL: qHTS Assay for Inhibitors Targeting the Menin-MLL Interaction in MLL Related Leukemias: Competition With Fluorescein Labeled MLL-derived Peptide; Fluorescence polarization, fluorescein-MLL peptide displacement from menin; 290,000 tested, under 10 active; FP activity change, % at 61.4 µM; active means well fitted curve in the direction sought with a large enough effect in the polarisation, not every such curve was filed as active; inconclusive means small, poorly fitted or top-dose-only effect, or effect the other way, or a change in a side signal; inactive means no such curve, though single readings can be large or run the other way; the % refers to the polarisation
Epigenetic derep: Quantitative High-Throughput Screen for Regulators of Epigenetic Control | murine LDR cells, GFP reporter derepression, 30 h | Potency, µM (series often up to 53.9 µM), hits mostly activators | actives 0.2% (n = 280,000); active means well fitted activation curve with a large enough effect; inconclusive means small, poorly fitted or top-dose-only effect; further: nearly all actives have a fitted effect of over 60% in size
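Reporter derepression read as number of fluorescent GFP-positive objects, 20-120 um in size, counted by laser-scanning cytometer. Mouse LDR line with an epigenetically silenced CMV-GFP locus; compound incubation 30 h, 37 C.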
Menin-MLL TR inh: qHTS Assay for Inhibitors Targeting the Menin-MLL Interaction in MLL Related Leukemias: Competition With Texas Red Labeled MLL-derived Mutant Peptide; O00255; Menin + Texas Red MLL mutant peptide, fluorescence polarization; Potency, µM (highest dose often 61.6 µM), usual class: inhibitors; actives 0.23% (n = 270,000); AID 1768, 2009; active means well fitted inhibition curve with a large enough effect in the polarisation, with a control signal flat, not every such curve was filed as active; inconclusive means small, poorly fitted or top-dose-only effect, or effect the other way, or a change in a side signal; inactive means no such curve, though single readings can be large or run the other way; the % refers to the polarisation
MLL CXXC-DNA inh: qHTS Fluorescence Polarization Assay for Inhibitors of MLL CXXC domain - DNA interaction | Potency, µM (doses to about 115 µM), usual class: inhibitors | actives 0.037% (n = 290,000) | MLL-CXXC / FITC-HOXA9 DNA fluorescence polarization | Histone-lysine N-methyltransferase 2A (Homo sapiens), Q03164; active means well fitted inhibition curve with a large enough effect in the polarisation, with a control signal flat, not every such curve was filed as active; inconclusive means small, poorly fitted or top-dose-only effect, or effect the other way, or a change in a side signal; inactive means no such curve, though single readings can be large or run the other way; the % refers to the polarisation
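Fluorescence polarization: 7 uM MLL-CXXC (stock) preincubated 5 min with compounds, then 50 nM fluorescein-HOX-A9 DNA (stock) added; 30 min ambient. Buffer 50 mM Tris-HCl pH 7.5, 50 mM NaCl, 1 mM DTT, 0.05% BSA.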
Numbers stand for hits; [ ] = another dose, or the depositor's remark. Rows were chosen to be rich in hits. Some 0.26% of all compounds tested hit in one or more screens of this group.

O=C(Nc1ccc(NC(=O)c2ccc(S(=O)(=O)c3ccccc3)cc2)cc1)c1ccccc1 was read as Lamin A splicing inactive, Menin MLL FP FL inactive, Epigenetic derep inactive, Menin-MLL TR inh 10µM and MLL CXXC-DNA inh inactive.
`O=C1N/C(=C/c2cccs2)C(=O)N1Cc1ccccc1F` gave Lamin A splicing inactive, Menin MLL FP FL inactive, Epigenetic derep inactive, Menin-MLL TR inh inconclusive and MLL CXXC-DNA inh inactive.
Screening CCCCCCCC/C=C\CCCCCCCCCCCC(=O)O returned Menin MLL FP FL inactive and Menin-MLL TR inh inactive.
`COc1cc(/C=C(\C#N)c2nc3ccccc3s2)ccc1OCC(=O)Nc1ccccc1` gave Lamin A splicing inactive, Menin MLL FP FL inconclusive, Epigenetic derep 3.2µM, Menin-MLL TR inh inactive and MLL CXXC-DNA inh inactive.
`CN(C)c1ccc(/C=C/c2ccc3ccccc3[n+]2C)cc1` gave Lamin A splicing inconclusive, Menin MLL FP FL inactive, Epigenetic derep inactive, Menin-MLL TR inh inconclusive and MLL CXXC-DNA inh inconclusive.
Screening Cc1noc(C)c1-c1ccc2ncnc(NCc3cccc(C(F)(F)F)c3)c2c1 returned Menin MLL FP FL inactive and Menin-MLL TR inh inactive.
For COc1ccc(C(=O)/C(Br)=C/C(=O)O)cc1 the results were Menin MLL FP FL inactive, Menin-MLL TR inh inactive and MLL CXXC-DNA inh inactive.
`COc1ccc2cc3cc(C(=O)NCCCN4CCOCC4)oc3nc2c1` gave Lamin A splicing inactive, Menin MLL FP FL inactive, Epigenetic derep inactive, Menin-MLL TR inh 28µM and MLL CXXC-DNA inh inactive.
`O=S(=O)(O)c1cc(O)c2c(O)c(N=Nc3cc(Cl)ccc3O)c(S(=O)(=O)O)cc2c1` gave Menin MLL FP FL inactive, Menin-MLL TR inh inconclusive and MLL CXXC-DNA inh inactive.
For COc1ccccc1Oc1nc2c(C)cccn2c(=O)c1/C=C(\C#N)c1nc2ccccc2[nH]1 the results were Epigenetic derep 13µM.
Screening COc1ccc2nc(C)cc(N/N=C/c3cccc(OC)c3O)c2c1 returned Menin MLL FP FL inactive, Menin-MLL TR inh inactive and MLL CXXC-DNA inh inconclusive.
O=C(c1cc(-c2ccc(F)cc2)on1)N1CCCCCC1 was read as Menin MLL FP FL inactive, Menin-MLL TR inh inactive and MLL CXXC-DNA inh inactive.
Screening CCN1C(=O)/C(=C2/Sc3ccc(OC)cc3N2C)SC1=Nc1ccc(OC)cc1 returned Lamin A splicing inconclusive, Menin MLL FP FL inactive, Epigenetic derep inactive, Menin-MLL TR inh inactive and MLL CXXC-DNA inh inactive.
For N=C1SC(c2ccccc2)C(=O)N1c1ncc(Cc2ccccc2Cl)s1 (stereo not drawn) the results were Lamin A splicing inconclusive, Menin MLL FP FL inactive, Epigenetic derep inactive, Menin-MLL TR inh 14µM and MLL CXXC-DNA inh inactive.
Screening CC1CCN(S(=O)(=O)c2nnc(NC(=O)c3cccc(F)c3)s2)CC1 returned Lamin A splicing inactive and Epigenetic derep 13µM.
`O=c1cc(N2CCOCC2)oc2c(-c3ccccc3)cccc12` gave Lamin A splicing 16µM, Menin MLL FP FL inactive, Epigenetic derep inactive, Menin-MLL TR inh inactive and MLL CXXC-DNA inh inactive.
For CCN(CC)c1ccc2cc(S(=O)(=O)c3ccc(Cl)cc3)c(=O)oc2c1 the results were Lamin A splicing inconclusive, Menin MLL FP FL inconclusive, Epigenetic derep inconclusive, Menin-MLL TR inh inactive and MLL CXXC-DNA inh inconclusive.
For O=C(c1ccccc1F)N(Cc1cccnc1)Cc1cc2cc3c(cc2[nH]c1=O)OCCO3 the results were Menin MLL FP FL inactive, Epigenetic derep inactive, Menin-MLL TR inh inactive and MLL CXXC-DNA inh inactive.
CC(C)N1CC2=C(OC(N)=C(C#N)C2c2cccnc2)/C(=C/c2cccnc2)C1 (stereo not drawn) was read as Lamin A splicing inactive, Menin MLL FP FL inactive, Epigenetic derep inactive, Menin-MLL TR inh 25µM and MLL CXXC-DNA inh inactive.
For CCN(CC)c1ccc2cc(-c3nc4ccccc4n3C)c(=O)oc2c1 the results were Lamin A splicing inactive, Menin MLL FP FL inconclusive, Epigenetic derep 7.1µM, Menin-MLL TR inh inactive[11.7 µM] and MLL CXXC-DNA inh inconclusive.
For COc1cc(/C=C(\C#N)c2ccccn2)ccc1OCC(=O)Nc1ccc(Br)cc1 the results were Lamin A splicing inconclusive, Menin MLL FP FL inactive, Epigenetic derep inactive, Menin-MLL TR inh inactive and MLL CXXC-DNA inh inactive.
Screening CC(C)(C)OC(=O)NC(NC(=O)OCC1c2ccccc2-c2ccccc21)C(=O)O (stereo not drawn) returned Menin MLL FP FL inactive and Menin-MLL TR inh inactive.
`Oc1ccccc1Nc1nc2ccccc2n2nnnc12` gave Epigenetic derep 13µM.
Screening O=C1C(C2=C(O)c3ccccc3C2=O)=Nc2ccccc21 returned Lamin A splicing inconclusive, Menin MLL FP FL inactive, Epigenetic derep 7.9µM, Menin-MLL TR inh inconclusive and MLL CXXC-DNA inh inconclusive.
COCc1cc(CN2CCCC2)c(O)c2ncccc12 was read as Lamin A splicing inactive, Menin MLL FP FL inactive, Epigenetic derep inactive, Menin-MLL TR inh inactive and MLL CXXC-DNA inh inactive.
For CCN(CC)C(=O)CSc1nc(N)c(C#N)c(-c2cccs2)c1C#N the results were Lamin A splicing inactive, Menin MLL FP FL inactive, Epigenetic derep inactive, Menin-MLL TR inh inactive and MLL CXXC-DNA inh inactive.
`CCN(CC)c1ccc2cc(-c3nc(-c4ccc(Cl)cc4Cl)cs3)c(=O)oc2c1` gave Lamin A splicing inconclusive and Epigenetic derep 2.8µM.
O=C(/C=C/C#Cc1cccc(NS(=O)(=O)c2ccccc2)c1)NO was read as Menin MLL FP FL inactive and Menin-MLL TR inh inconclusive.
For Cc1cc(=O)c2c(O)c3c(O)cc(O)c4c5c(O)cc(O)c6c(O)c7c(=O)cc(C)c8c1c2c(c34)c(c65)c78 the results were Menin MLL FP FL inconclusive, Epigenetic derep inactive and Menin-MLL TR inh inconclusive.
Screening CCCOCc1cc(CN2CCN(c3ccccc3OC)CC2)c(O)c2ncccc12 returned Epigenetic derep 3.5µM.
Screening Cc1noc(/C=C/c2ccc(-c3ccccc3Cl)o2)c1[N+](=O)[O-] returned Lamin A splicing inactive, Menin MLL FP FL inconclusive, Epigenetic derep 7.1µM, Menin-MLL TR inh inconclusive and MLL CXXC-DNA inh inconclusive.
For CCNC(=O)C(Cc1ccccc1)NC(=O)OCc1ccccc1 (stereo not drawn) the results were Lamin A splicing inconclusive, Menin MLL FP FL inactive, Epigenetic derep inactive, Menin-MLL TR inh inactive and MLL CXXC-DNA inh inactive.
CCN(CC)c1ccc2cc(-c3nc4ccccc4[nH]3)c(=O)oc2c1 was read as Lamin A splicing inconclusive, Menin MLL FP FL inconclusive, Epigenetic derep 2.8µM, Menin-MLL TR inh inconclusive and MLL CXXC-DNA inh inconclusive.
Screening Cc1cccn2c(=O)c(/C=C(\C#N)C(N)=O)c(Oc3ccccc3)nc12 returned Menin MLL FP FL inactive, Epigenetic derep inactive and MLL CXXC-DNA inh inactive.
Cc1cc(C)c2c(N)c(C(=O)Nc3ccccc3C(F)(F)F)sc2n1 was read as Lamin A splicing inactive and Epigenetic derep inactive.
Screening CCn1cc([N+](=O)[O-])c(C(=O)N2N=C(c3ccc(Cl)c(Cl)c3)CC2c2ccccc2O)n1 (stereo not drawn) returned Menin MLL FP FL inactive, Epigenetic derep inactive, Menin-MLL TR inh inactive and MLL CXXC-DNA inh inactive.

Source: PubChem (National Center for Advancing Translational Sciences (NCATS))
